# The entries come from a sample that favours the strongest signals as a whole.
# Key:
# Test in all cases: glycan array binding signal (z-score within array); higher = stronger binding
# Conditions in all cases: glycan notation: IUPAC condensed, linker removed
# [1] = biological target: Gal(b1-4)GlcNAc(b1-3)Gal(b1-4)GlcNAc(b1-6)[Gal(b1-3)]GalNAc
# Method in brief: (§1)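 The Consortium for Functional Glycomics database supplied 3228 glycan arrays, of which those lacking an available protein sequence were dropped. The binding signal, a within-array Z-score, was averaged across arrays of the same protein sequence and across linkers. Negative scores can be read as non-binding.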
# [2] = biological target: Gal3S(b1-4)[Fuc(a1-3)]Glc6S
# Method in brief: as §1
# [3] = biological target: Gal6P(b1-4)GlcNAc
# Method in brief: as §1
# [4] = biological target: GalNAc(a1-3)GalNAc
# Method in brief: as §1
# [5] = biological target: GalNAc(b1-3)GalNAc
# Method in brief: as §1
# [6] = biological target: GalNAc(b1-3)GlcNAc
# Method in brief: as §1
# [7] = biological target: GalNAc(b1-4)GlcNAc(b1-2)Man(a1-3)[GalNAc(b1-4)GlcNAc(b1-2)Man(a1-6)]Man(b1-4)GlcNAc(b1-4)GlcNAc
# Method in brief: as §1
# [8] = biological target: GlcA(b1-3)GlcNAc
# Method in brief: as §1
# [9] = biological target: GlcNAc(b1-2)[GlcNAc(b1-4)]Man(a1-3)[GlcNAc(b1-4)][GlcNAc(b1-2)Man(a1-6)]Man(b1-4)GlcNAc(b1-4)GlcNAc
# Method in brief: as §1
# [10] = biological target: GlcNAc(b1-3)Gal(b1-4)GlcNAc(b1-3)Gal(b1-4)GlcNAc(b1-3)Gal(b1-4)GlcNAc(b1-3)Gal(b1-4)GlcNAc(b1-2)Man(a1-3)[GlcNAc(b1-3)Gal(b1-4)GlcNAc(b1-3)Gal(b1-4)GlcNAc(b1-3)Gal(b1-4)GlcNAc(b1-3)Gal(b1-4)GlcNAc(b1-2)Man(a1-6)]Man(b1-4)GlcNAc(b1-4)[Fuc(a1-6)]GlcNAc
# Method in brief: as §1
# [11] = biological target: Kdn(a2-6)Gal(b1-4)GlcNAc
# Method in brief: as §1
# [12] = biological target: Man(a1-2)Man(a1-3)[Man(a1-2)Man(a1-6)]Man
# Method in brief: as §1
# [13] = biological target: Man(a1-2)Man(a1-6)[Man(a1-3)]Man(a1-6)[Man(a1-2)Man(a1-2)Man(a1-3)]Man(b1-4)GlcNAc(b1-4)GlcNAc
# Method in brief: as §1
# [14] = biological target: Neu5Ac(a2-3)Gal(b1-3)GalNAc(b1-3)Gal(a1-4)Gal(b1-4)Glc
# Method in brief: as §1
# [15] = biological target: Neu5Ac(a2-3)Gal(b1-4)GlcNAc(b1-2)Man
# Method in brief: as §1
# [16] = biological target: Neu5Ac(a2-3)Gal(b1-4)GlcNAc(b1-3)Gal(b1-4)GlcNAc(b1-3)[Neu5Ac(a2-3)Gal(b1-4)GlcNAc(b1-3)Gal(b1-4)GlcNAc(b1-6)]GalNAc
# Method in brief: as §1
# [17] = biological target: Neu5Ac(a2-3)Gal(b1-4)GlcNAc(b1-3)Gal(b1-4)GlcNAc(b1-6)[Gal(b1-3)]GalNAc
# Method in brief: as §1
# [18] = biological target: Neu5Ac(a2-3)Gal(b1-4)GlcNAc6S
# Method in brief: as §1
# [19] = biological target: Neu5Ac(a2-3)Gal6S(b1-4)GlcNAc
# Method in brief: as §1
# [20] = biological target: Neu5Ac(a2-3)GalNAc
# Method in brief: as §1
# [21] = biological target: Neu5Ac(a2-6)Gal(b1-3)GlcNAc(b1-3)[Gal(b1-4)GlcNAc(b1-6)]Gal(b1-4)Glc
# Method in brief: as §1
# [22] = biological target: Neu5Ac(a2-6)Gal(b1-4)GlcNAc(b1-2)[Neu5Ac(a2-6)Gal(b1-4)GlcNAc(b1-4)]Man(a1-3)[GlcNAc(b1-4)][Neu5Ac(a2-6)Gal(b1-4)GlcNAc(b1-4)Man(a1-6)]Man(b1-4)GlcNAc(b1-4)GlcNAc
# Method in brief: as §1
# [23] = biological target: Neu5Ac(a2-6)Gal(b1-4)GlcNAc(b1-2)[Neu5Ac(a2-6)Gal(b1-4)GlcNAc(b1-6)]Man(a1-6)[Neu5Ac(a2-6)Gal(b1-4)GlcNAc(b1-2)Man(a1-3)][GlcNAc(b1-4)]Man(b1-4)GlcNAc(b1-4)GlcNAc
# Method in brief: as §1
# [24] = biological target: Neu5Ac(a2-6)Gal(b1-4)GlcNAc(b1-3)Gal(b1-3)GlcNAc
# Method in brief: as §1
# [25] = biological target: Neu5Ac(a2-8)Neu5Ac(a2-3)Gal(b1-3)GalNAc(b1-4)[Neu5Ac(a2-8)Neu5Ac(a2-3)]Gal(b1-4)Glc
# Method in brief: as §1
# [26] = biological target: Neu5Gc(a2-3)Gal(b1-3)[Fuc(a1-4)]GlcNAc
# Method in brief: as §1
binder,measurement,setting,value
"AntigenI/IIA3VP1 (Streptococcus mutans), C9E3B4 (protein) AANEADYQAKLTAYQTELARVQKANADAKAAYEAAVAANNAANAALTAENTAIKKRNADAKADYEAKLAKYQADLAKYQKDLADYPVKLKAYEDEQASIKAALAELEKHKNEDGNLTEPSAQNLVYDLEPNANLSLTTDGKFLKASAVDDAFSKSTSKAKYDQKILQLDDLDITNLEQSNDVASSMELYGNFGDKAGWSTTVSNNSQVKWGSVLLERGQSATATYTNLQNSYYNGKKISKIVYKYTVDPKSKFQGQKVWLGIFTDPTLGVFASAYTGQVEKNTSIFIKNEFTFYDEDGKPINFDNALLSVASLNREHNSIEMAKDYSGKFVKISGSSIGEKNGMIYATDTLNFKQGEGGSRWTMYKNSQAGSGWDSSDAPNSWYGAGAIKMSGPNNYVTVGATSATNVMPVSDMPVVPGKDNTDGKKPNIWYSLNGKIRAVNVPKVTKEKPTPPVKPTAPTKPTYETEKPLKPAPVAPNYEKEPTPPTRLEHHHHHH",glycan array binding signal (z-score),[1],-0.398
same,glycan array binding signal (z-score),[2],3.68
same,glycan array binding signal (z-score),[3],-1.28
same,glycan array binding signal (z-score),[4],0.327
same,glycan array binding signal (z-score),[5],1.37
same,glycan array binding signal (z-score),[6],-0.475
same,glycan array binding signal (z-score),[7],-0.868
same,glycan array binding signal (z-score),[8],-0.575
same,glycan array binding signal (z-score),[9],-1.35
same,glycan array binding signal (z-score),[10],3.23
same,glycan array binding signal (z-score),[11],-1.05
same,glycan array binding signal (z-score),[12],-0.805
same,glycan array binding signal (z-score),[13],0.975
same,glycan array binding signal (z-score),[14],0.492
same,glycan array binding signal (z-score),[15],0.921
same,glycan array binding signal (z-score),[16],0.324
same,glycan array binding signal (z-score),[17],-0.29
same,glycan array binding signal (z-score),[18],-0.627
same,glycan array binding signal (z-score),[19],-0.68
same,glycan array binding signal (z-score),[20],-1.05
same,glycan array binding signal (z-score),[21],0.439
same,glycan array binding signal (z-score),[22],1.05
same,glycan array binding signal (z-score),[23],0.993
same,glycan array binding signal (z-score),[24],-1.1
same,glycan array binding signal (z-score),[25],-0.035
same,glycan array binding signal (z-score),[26],-0.885

# Source: the supplement of paper PMC8728848
